Laboratory results reported in PubChem BioAssay (EPA / NIEHS).
Calls of active or inactive are those of the source. The calls were made as follows: active = hit-call score of the fitted dose curve at least 0.9, where 1 is the maximum; inactive = score below 0.9.

read-out: Monocyte Chemoattractant Protein-1 (MCP1), CCL2 (gene 6347); assay: BSK_LPS_MCP1: BioMAP Diversity Plus: LPS Assay for Monocyte Chemoattractant Protein-1 (MCP1) Biomarker Activity (AID 2283081); settings: primary human HUVEC with PBMC; actives raise or lower the signal;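 as to AC50: co-culture stimulated with LPS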
Protocol: BSK_LPS is a cell-based, multiplexed-readout assay that uses umbilical vein endothelium and peripheral blood mononuclear cells, a human vascular primary cell co-culture, with measurements taken at 24 hours after chemical dosing in a 96-well plate.BSK_LPS_MCP1 is an assay component measured in the BSK_LPS assay. It measures MCP-1 antibody related to regulation of gene expression using ELISA technology.Data from the assay component BSK_LPS_MCP1 was analyzed into 1 assay endpoint. This assay endpoint, BSK_LPS_MCP1, was analyzed with bidirectional fitting relative to DMSO as the negative control and baseline of activity. Using a type of binding reporter, gain or loss-of-signal activity can be used to understand changes in the signaling as they relate to the gene CCL2. Furthermore, this assay endpoint can be referred to as a primary readout, because this assay has produced multiple assay endpoints where this one serves a signaling function. To generalize the intended target to other relatable targets, this assay endpoint is annotated to the cytokine intended target family, where the subfamily is chemotactic factor.
The levels of cell surface (or secreted, indicated by the prefix "s") biomarker endpoints were measured by ELISA. Overt cytotoxicity to cells in confluent adherent cultures (all systems other than the BT system) was assessed by measuring total protein levels using sulforhodamine B (SRB) staining in parallel cultures at the time of biomarker measurements, indicated as SRB endpoints. For proliferation assays for adherent cell types, individual cell types are cultured at sub-confluence and relative cell numbers quantified by SRB staining at time points optimized for each system (48 h: 3C and CASM3C systems; 72 h: BT and HDF3CGF systems; 96 h: SAg system). SRB was performed by staining cells with 0.1% SRB after fixation with 10% TCA and reading wells at 560 nm.Viability and proliferation of PBMC (T cells) was quantified by Alamar Blue reduction for the SAg and BT systems. For PBMC viability (referred to as PBMC Cytotoxicity within the assay endpoint names), cells were plated (75,000/well in a 96-well plate) and then chemical samples added for 1 h before addition of activators, SEB and TSST-1 (20 ng/mL final concentration each). Cells were incubated for 90 h. Then, Alamar Blue (20 uL/well) (Invitrogen, Cat DAL1100) was added for 6 h, and the plates were read with a fluorescence microplate reader at 546/580 nm (excitation/emission). For PBMC proliferation, cells were plated and activated as above but incubated for only 16 h prior to addition of Alamar Blue. Plates were read after 6 h.

SMILES | outcome | AC50
O=C1CCCO1 | inactive | –
CN(C)c1ccc(C(=O)c2ccc(N(C)C)cc2)cc1 | inactive | –
Cn1cc(-c2ccccc2)c(=O)c(-c2cccc(C(F)(F)F)c2)c1 | inactive | –
O=C(Oc1ccc(Br)cc1)N1CCN2CCC1CC2 | inactive | –
CN(C)c1ccccc1 | inactive | –
CC(C)(C)OOC(=O)c1ccccc1 | inactive | –
O=C(Nc1ccccc1)c1ccccc1I | inactive | –
CCCSC(=O)N(CCC)CCC | inactive | –
c1ccc(C2CO2)cc1 (stereo not given) | inactive | –
ClCCOCCCl | inactive | –
C[C@]12C=CC3=C4CCC(=O)C=C4CC[C@H]3[C@@H]1CC[C@@H]2O | inactive | –
OCCOCCO | inactive | –
CCC(C)c1ccc(O)cc1 (stereo not given) | inactive | –
c1ccc2c(c1)oc1ccccc12 | inactive | –
C[N+](C)(C)CC1CO1 (stereo not given) | inactive | –
CC(C)(O)c1cnn2c(-c3ccc(F)c(-c4c(F)cccc4C#N)c3)cnc2n1 | inactive | –
Cc1cccc(N)c1N | inactive | –
[As]#[In] | inactive | –
Cc1ccc(N)cc1 | inactive | –
Nc1cc(Cl)cc(C(=O)O)c1Cl | inactive | –

SMILES | outcome | AC50
c1ccc(NNc2ccccc2)cc1 | inactive | –
[O-][Cl+]O | inactive | –
CC(O)CCO (stereo not given) | inactive | –
O=C(O)C1C2CCC(O2)C1C(=O)O (stereo not given) | inactive | –
CCCCCCCCn1sccc1=O | – | 6.88 µM (active)
O=[N+]([O-])c1ccc(Oc2ccc(Cl)cc2Cl)cc1 | – | 25.7 µM (active)
CCN(CC)N=O | inactive | –
Nc1ccc(Cl)cc1N | inactive | –
Cc1ccc([N+](=O)[O-])cc1 | inactive | –
Nc1ccc(N=Nc2ccccc2)cc1 | inactive | –
O=[N+]([O-])C(Br)(CO)CO | – | 25.9 µM (active)
Nc1ccc(Cc2ccc(N)cc2)cc1 | inactive | –
N#CC(Br)(Br)C(N)=O | inactive | –
CCOC(=O)[C@]1(c2ccccc2)Oc2ccccc2[C@@H]1N | inactive | –
Brc1ccc(Oc2ccccc2)cc1 | inactive | –
c1ccc(N=Nc2ccccc2)cc1 | inactive | –
CN(C)[C@@H]1C(=O)C(C(N)=O)=C(O)[C@@]2(O)C(=O)C3=C(O)c4c(O)cccc4[C@@](C)(O)[C@H]3C[C@@H]12 | inactive | –
CS(=O)(=O)NC(=O)c1cc(Oc2ccc(C(F)(F)F)cc2Cl)ccc1[N+](=O)[O-] | inactive | –
Clc1ccccc1Cl | inactive | –
CC(C)(C)OOC(C)(C)CCC(C)(C)OOC(C)(C)C | inactive | –
